Data reported in PubChem BioAssay (NCATS).
Records with an inconclusive call do not appear. Values without a mark were called inactive. The source made the active and inactive calls. Calls follow the shape of the dose curve; as a rule, active = well fitted cell-killing curve with a large enough effect; inconclusive = small, poorly fitted or top-dose-only effect; inactive = no such curve, though single readings can be large or run the other way.

Assay: qHTS of pediatric cancer cell lines to identify multiple opportunities for drug repurposing: Primary screen for SK-N-SH cells (AID 1347098); also: nearly all actives have a fitted effect of over 65% in size
Details: SK-N-SH viability, CellTiter-Glo luminescence, 48 h; series mostly up to 57 µM; activity change, negative = cytotoxic: at the top concentration
Description: Drug repurposing or repositioning has been offered as a strategy for drug development in oncology programs. This approach has special potential for childhood cancers and other rare or orphan diseases, where the expected return on new drug development has been a disincentive to pharmaceuticals.
In this project we exploit the poly-pharmacology of drugs to discover new indications via phenotypic screening of a panel of 19 well-characterized cell lines derived from solid tumors seen in children and adolescents. The goal is to identify approved drugs with previously unrecognized anticancer properties that has the potential to reveal new mechanisms and biological processes involved in carcinogenesis or drug resistance. We employed a titration-based paradigm (quantitative high-throughput screening or qHTS), where all compounds were tested at multiple concentrations for their effect on cell viability. Concentration-response curves (CRCs) were derived directly from the primary screen, and both potency and efficacy values were used to identify compounds with robust bioactivity profiles. We screened the NIH Chemical Genomics Center (NCGC) Pharmaceutical Collection (NPC) and Mechanism Interrogation Plate (MIPE) small molecule collections of approved and investigational compounds against these cell lines; and measured metabolically active cells after 48 hours of compound treatment as a proxy for cell viability.
Assay Submitter: Nathalia J. Martinez, National Center for Advancing Translational Sciences, National Institutes of Health, Rockville, MD, USA; email: natalia.martinez@nih.gov
[1] Shen, M et al. Quantitative high-throughput phenotypic screening of pediatric cancer cell lines identifies multiple opportunities for drug repurposing. Oncotarget 2017 Dec 19;9(4):4758-4772. PMID 29435139.
The cells were obtained from University of North Carolina (UNC), Pediatric Preclinical Testing Program (PPT), and Coriell Institute (CI).
qHTS cell viability assay:
Cells were assayed in growth media at a density of 500-1,000 cells/well. Five microliters of cells were dispensed into 1,536-well, white, solid-bottom, TC-treated plates (Greiner Bio One) using a multidrop dispenser and incubated at 37 degrees C, 5% CO2, under a humidified atmosphere for 5 hours. Twenty-three nanoliters of compounds and controls (neutral control DMSO or positive control bortezomib at final concentration of 2.3 µM) were subsequently transferred by Kalypsys pintool. For primary screens, the MIPE collection was tested at 11-point dilutions (final concentrations range from 0.78 nM to 46 µM) and the NPC collection at 8-point dilutions (final concentrations range from 0.59 nM to 46 µM). Compounds tested in follow-up screens were assayed at 11-point dilutions. Cells were incubated for 48 hours, followed by addition of 3 µL of CellTiter-Glo (Promega). After a 15 min incubation at room temperature, samples were analyzed for luminescence intensity using a ViewLux High-throughput CCD imager equipped with clear filters.
% is scaled to controls: 0 for no effect and ±100 for the full control effect; potency is read from the fitted curve at half-maximal effect.

Row | Compound | activity change, negative = cytotoxic | Potency
1 | CC(C)(C(=O)O)c1ccc(C(O)CCCN2CCC(C(O)(c3ccccc3)c3ccccc3)CC2)cc1 (stereo not given) | -7.94% | –
2 | CC[C@@]1(c2ccccc2)NC(=O)N(C)C1=O | -10.8% | –
3 | NS(=O)(=O)c1cc2c(cc1Cl)NC(CSCc1ccccc1)=NS2(=O)=O | -1.99% | –
4 | Cc1cc(CC(=O)O)n(C)c1C(=O)c1ccc(Cl)cc1 | 8.63% | –
5 | CN(C)CC[C@@H](c1ccc(Cl)cc1)c1ccccn1 | -17% | –
6 | CCCCN1CCCC[C@H]1C(=O)Nc1c(C)cccc1C | -18.3% | –
7 | CN(C)CCN(Cc1ccccc1)c1ccccn1 | -26.1% | –
8 | CC1(C)S[C@@H]2[C@H](NC(=O)Cc3ccccc3)C(=O)N2[C@H]1C(=O)O (tested in a mixture with another compound) | 5.68% | –
9 | CC1=C(C/C=C(\C)CCC[C@H](C)CCC[C@H](C)CCCC(C)C)C(=O)c2ccccc2C1=O | 11% | –
10 | Nc1nc2c(ncn2CCC(CO)CO)c(=O)[nH]1 | -10.8% | –
11 | CC1=C(/C=C/C(C)=C/C=C/C(C)=C/C(=O)O)C(C)(C)CCC1 | 35.1% | –
12 | CO/N=C(\C(=O)N[C@@H]1C(=O)N2C(C(=O)O)=C(CSc3nc(=O)c(O)nn3C)CS[C@H]12)c1csc(N)n1 | 13.7% | –
13 | NCC(=O)CCC(=O)O | 0.909% | –
14 | CC/C=C(\C(=O)N[C@@H]1C(=O)N2C(C(=O)OCOC(=O)C(C)(C)C)=C(COC(N)=O)CS[C@H]12)c1csc(N)n1 | – | inactive
15 | NC(=O)NNc1ccccc1 | 1.34% | –
16 | O=C(CCCN1CCN(c2ccccn2)CC1)c1ccc(F)cc1 | -10% | –
17 | NS(=O)(=O)c1cc2c(cc1C(F)(F)F)NC(Cc1ccccc1)NS2(=O)=O (stereo not given) | 4.73% | –
18 | O=c1[nH]cnc2c1ncn2[C@@H]1O[C@H](CO)[C@@H](O)[C@H]1O | 10.2% | –
19 | CCn1cc(C(=O)O)c(=O)c2cnc(N3CCNCC3)nc21 | 10.4% | –
20 | C[C@H]1O[C@@H](n2cc(F)c(=O)[nH]c2=O)[C@H](O)[C@@H]1O | -11.4% | –

Row | Compound | activity change, negative = cytotoxic | Potency
21 | Cc1cccc(C)c1NC(=O)CN(CC(=O)O)CC(=O)O | -17.6% | –
22 | CC(COc1ccccc1)NC(C)C(O)c1ccc(O)cc1 (stereo not given) | -17.1% | –
23 | [Cl][In]([Cl])[Cl] | -13.2% [at 115 µM] | –
24 | CCN(CC)CCSC(=O)C(c1ccccc1)c1ccccc1 | -22.7% | –
25 | CC(=O)OCC(=O)[C@@]1(O)CC[C@H]2[C@@H]3CCC4=CC(=O)CC[C@]4(C)[C@H]3C(=O)C[C@@]21C | -7.15% | –
26 | N[C@@H](CSCCCO)C(=O)O | -2.27% [at 20 µM] | –
27 | CC(O)COc1ccccc1 (stereo not given) | 0.125% | –
28 | CCC(=O)Nc1ccc(O)cc1 | -4.49% | –
29 | CN(C)CCCN1c2ccccc2CCc2ccccc21 | -29.6% | –
30 | CCCCC(CC)COC(=O)c1ccccc1O (stereo not given) | 11.2% | –
31 | CCC(=O)c1ccc(O)cc1 | -12.2% | –
32 | CC1(C)[C@@H]2CC[C@@]1(C)C(=O)C2 | -8.28% | –
33 | O=C(O)[C@H](O)c1ccccc1 | -0.246% | –
34 | CCCCN(CCCC)CC(O)c1cc(Cl)cc2c1-c1ccc(Cl)cc1/C2=C/c1ccc(Cl)cc1 (stereo not given) | -36.3% | –
35 | CC(=O)Oc1c(C)c(C)c2c(c1C)CC[C@@](C)(CCC[C@H](C)CCC[C@H](C)CCCC(C)C)O2 | -0.764% | –
36 | N[C@H]1C(O)O[C@H](CO)[C@@H](O)[C@@H]1O (stereo not given in full) | -10.9% | –
37 | CS(=O)(=O)c1ccc([C@@H](O)[C@@H](CF)NC(=O)C(Cl)Cl)cc1 | 10.7% | –
38 | CC1(C)OC(=O)NC1=O | 0.0352% | –
39 | Cn1c(=O)c2c(ncn2CC2OCCO2)n(C)c1=O | -19.1% | –
40 | CCN(CC)CCCC(C)Nc1c2ccc(Cl)cc2nc2ccc(OC)cc12 (stereo not given) | – | 5.45 µM (active)
